Our source for the outcome values is PubChem BioAssay AID623979 (Broad Institute, 2012).

Molecules are shown by their SMILES. Entries with a potency or affinity are not part of this list. Results filed as inconclusive are left out. Active and inactive are the calls of the source.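 Rule for the calls: active = fitted half-maximal inhibition concentration at or below twice the top tested dose in every test run; inconclusive = runs disagree, or a weak flat response or poor fit; inactive = the rest, including flat or wrong-direction curves.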

The experiment deals with Cyclin-dependent kinase 5 activator 1 (Homo sapiens) + Cyclin-dependent kinase 5 (Homo sapiens) (UniProt Q15078+Q00535). In words: inhibitors of human CDK5 activity – biochemical, microfluidic mobility shift, dry powder, set 2, selectivity assay for GSK3beta inhibitor project, dose response (AID 623979).
Chain of Cyclin-dependent kinase 5 activator 1 (Homo sapiens) + Cyclin-dependent kinase 5 (Homo sapiens) (Q00535 whole entry, looked up): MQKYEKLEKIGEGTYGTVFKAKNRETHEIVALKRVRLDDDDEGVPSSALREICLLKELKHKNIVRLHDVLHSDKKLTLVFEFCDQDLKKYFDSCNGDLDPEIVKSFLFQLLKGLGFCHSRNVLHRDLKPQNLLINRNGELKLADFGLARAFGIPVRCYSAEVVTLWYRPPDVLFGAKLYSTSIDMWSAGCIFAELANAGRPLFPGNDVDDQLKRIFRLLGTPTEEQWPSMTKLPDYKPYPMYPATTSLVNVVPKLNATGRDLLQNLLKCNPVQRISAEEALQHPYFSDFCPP
Chain of Cyclin-dependent kinase 5 activator 1 (Homo sapiens) + Cyclin-dependent kinase 5 (Homo sapiens) (Q15078 whole entry, looked up): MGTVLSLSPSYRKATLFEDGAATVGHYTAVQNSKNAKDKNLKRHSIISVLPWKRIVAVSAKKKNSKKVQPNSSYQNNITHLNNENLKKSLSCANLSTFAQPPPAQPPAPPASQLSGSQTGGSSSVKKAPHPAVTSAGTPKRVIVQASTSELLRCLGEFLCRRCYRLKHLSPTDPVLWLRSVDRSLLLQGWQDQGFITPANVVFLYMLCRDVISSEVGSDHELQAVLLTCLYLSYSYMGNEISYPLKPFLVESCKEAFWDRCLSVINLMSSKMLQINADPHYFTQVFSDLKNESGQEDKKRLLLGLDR

As for `Cc1cccc(OCC(=O)Nc2ccc3c(c2)C(=O)NC3=O)c1`, the result was inactive.
For `Nc1nc(NCC2CCCO2)nc(Nc2ccc(Cl)cc2)c1[N+](=O)[O-]` (stereo not given) the value was “inactive”.
Regarding `Nc1nc(NCC2CCCO2)nc(Nc2ccc(F)cc2)c1[N+](=O)[O-]` (stereo not given), the result was inactive.
For `COc1cc(C(=O)N2CCN(c3ccccn3)CC2)cc(OC)c1OC` the value was “inactive”; for `Clc1ccc(CSc2nnc(-c3ccncc3)o2)c(Cl)c1`, “inactive”.
For `Nc1nonc1-n1nnc(C(=O)N/N=C/c2c(F)cccc2Cl)c1-c1ccc2c(c1)OCO2` the value was “inactive”; for `Cc1ccc(S(=O)(=O)N2CCN(CC(=O)N/N=C/c3ccccn3)CC2)cc1`, “inactive”; for `CCOc1ccccc1/C=N/NC(=O)c1nnn(-c2nonc2N)c1CN1CCCCCC1`, “inactive”.
To `Nc1nonc1-n1nnc(C(=O)N/N=C/c2cccc(Cl)c2)c1CN1CCCCCC1` belongs “inactive”; to `COC(=O)c1ccc(CSc2ccc3nnc(-c4ccc(F)cc4)n3n2)o1`, “inactive”.
